# Bioassay records: PubChem BioAssay, several laboratories
# phage Ecoli inh: E. coli growth loss with phage present. growth absorbance. inhibition, % at 11.9 µM. 0.26% of 360,000 active; in the data active = inhibition above about 11%
# Tat export inh: inhibitors of E. coli Tat protein transport; E. coli MC4100 TorA-mCherry Tat export, fluorescence; inhibition, % at 10 µM; 0.036% of 340,000 active;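 active = mean replicate inhibition at least 50% and at least half of replicates individually reaching 50%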;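 also: exported cargo escapes ClpAP degradation while cytoplasmic cargo is degraded and loses fluorescence; 0% = median of neutral control wells and 100% = median of NaSCN control wells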
# E coli growth-1: blocks Escherichia coli growth; 0.21% of 330,000 active; OD600, 23 h; stronger effect = lower value; AID 1053175; OD600 absorbance (test concentration not listed);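 active = OD600 absorbance below the run mean of sample wells minus 3.6 SD, in any replicate, cut at about 0.56 in these data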
# AddAB inh: less growth of phage-infected E. coli with AddAB; E. coli expressing H. pylori AddAB, absorbance growth; inhibition, % at 11.9 µM; 0.29% of 330,000 active; AID 435030; in the data active = inhibition above about 12%;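 also: 0% = vehicle wells of infected cells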
# E coli growth-2: reduces bacterial viability in AddAB counter-screen; E. coli V3065 growth, OD600 absorbance, 18 h; inhibition, % at 11.9 µM; 0.27% of 330,000 active; AID 449728;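 active = inhibition above the campaign's mean inhibition across all tested compounds plus 3 SD, cut at about 9.9% in these data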;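 also: uninfected addAB+ strain grown without phage in ampicillin broth; 0% = DMSO wells and 100% = ciprofloxacin 0.95 µg/ml wells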
# * = called active by the depositor; i = inactive; x = no result shown. Shown are actives, neighbours in structure and some others; about 0.51% of the full set was active somewhere.
SMILES,phage Ecoli inh,Tat export inh,E coli growth-1,AddAB inh,E coli growth-2
CC(C)c1ccc2c(c1)C(N1CCNCC1)Cc1ccc(F)cc1S2 (stereo not given),3.6,x,0.128*,0.9,1.0
CCN(c1ccccc1)S(=O)(=O)c1ccc(Cl)c(C(=O)O)c1,-2.4,-5.3,0.552*,-1.4,-2.2
O=[N+]([O-])c1cccc(-c2ccc(/C=N/NC(=S)Nc3ccccc3)o2)c1,1.0,-3.7,x,8.8,10.2*
COCCNc1nnc(Cc2ccc(OC)c(OC)c2)c(=O)[nH]1,-0.2,2.8,0.629,-1.7,-0.4
CCCCCCN1Cc2ccccc2C1,4.5,2.4,0.746,3.3,-1.1
O=C(CNC(=S)N(CCCN1CCOCC1)Cc1cccs1)N1CCCC1,1.6,-3.8,0.539*,0.8,1.4
Cc1cc(Cl)ccc1NC(=S)NCCC(c1ccccc1)c1ccccc1,3.0,9.7,0.726,11.1,13.2*
Cc1nc(N)nc(N)c1CCCc1ccc(Cl)c(Cl)c1,3.5,-16.4,0.413*,5.3,4.1
Cn1nnnc1SCC1=C(C(=O)O)N2C(=O)C(NC(=O)C3CC3c3ccccc3)C2SC1 (stereo not given),3.6,-21.6,0.64,1.2,1.4
O=C(Nc1ccc([N+](=O)[O-])cc1Cl)c1cc(Cl)ccc1O,3.3,-22.2,0.448*,-2.7,-0.4
Cc1cccc(C2C3C(=O)N(Cc4ccccc4)C(=O)C3[C@]3(Cc4ccccc4)C(=O)N(c4cccc(F)c4)C(=O)N23)c1 (stereo not given in full),x,x,0.748,x,x
CC(=O)NC(c1ccco1)c1ccc2cccnc2c1O (stereo not given),x,6.9,x,4.2,-1.3
O=C1OCC(CO)(CO)N=C1NNc1ccc(Cl)c(Cl)c1,7.0,1.2,0.176*,0.7,-0.8
CC(=O)N1N=C(c2ccccc2)OC1c1ccc([N+](=O)[O-])s1 (stereo not given),x,-1.7,0.511*,-2.2,1.2
O=C(O)c1ccccc1SSc1ccccc1C(=O)O,1.5,6.6,0.676,9.9,13.5*
C[C@@H]1Cc2c(O)c(O)cc(O)c2C(=O)O1,x,2.5,0.772,4.4,-1.7
O=C(CCCCCNC(=O)c1ccccc1)NN=Cc1ccccc1,x,x,0.707,x,x
NC(=S)N/N=C/c1c(O)ccc2ccccc12,1.0,-4.2,x,2.2,1.7
CNCC(Cc1ccccc1)NCC(CC1CCCCC1)NCCCc1ccccc1 (stereo not given),x,x,0.466*,x,x
O=C(NN=Cc1ccoc1)c1ccco1,x,x,0.65,x,x
O=c1c2ccccc2nc(/C=C/c2ccc([N+](=O)[O-])cc2)n1CCCO,3.1,10.7,0.643,-0.6,-0.5
O=C(NN=Cc1ccc([N+](=O)[O-])o1)C(O)c1ccccc1 (stereo not given),x,x,0.445*,x,x
CC(C)S(=O)(=O)c1csc(NC(=O)Nc2ccc(Cl)cc2)c1,7.8,0.6,0.474*,6.8,3.6
OC(CNCC1CCCO1)Cn1c2ccccc2c2ccccc21 (stereo not given),2.3,-4.6,0.727,2.6,-1.4
CCOC(=O)c1cccc(NC(=S)N2CCN(c3ncc4c(=O)c(C(=O)O)cn(CC)c4n3)CC2)c1,4.7,9.1,0.684,6.6,5.7
SMILES,phage Ecoli inh,Tat export inh,E coli growth-1,AddAB inh,E coli growth-2
O=C(Nc1ccncc1)Nc1ccc(Cl)cc1,7.4,9.3,0.517*,-0.6,0.5
CCOc1ccc(NS(=O)(=O)c2ccc(C(=O)NNC(=O)c3ccccc3O)cc2)cc1,3.9,-11.5,0.516*,6.5,-0.2
CC(C)(C)C1C=C(C(=O)NCc2nc3ccccc3[nH]2)OC(OCCCCO)C1 (stereo not given),x,x,0.63,x,x
CN(C)c1ccc(C=c2c3ccccc3n3c2cc(-c2ccccc2)[n+]3C)cc1,11*,i,x,x,x
Cc1cc(C)nc(SCC(=O)Nc2ccc(N3CCOCC3)cc2)n1,2.7,-1.8,0.679,4.8,0.8
C/C(C=NNc1nc2ccccc2[nH]1)=C\c1ccccc1,x,x,0.509*,x,x
